This is an account of results in PubChem BioAssay (NCATS).

Records with an inconclusive call do not appear. A call without a number means that no potency is given here. Active and inactive are the calls of the source. The call rests on the fitted dose curve; in most records, active means well fitted curve in the direction sought with a large enough effect; inconclusive means small, poorly fitted or top-dose-only effect, or another doubt; inactive means no such curve, though single readings can be large; an effect the other way counts as inactive or inconclusive.

Pyruvate kinase (Leishmania mexicana), sequence (Q27686 2-499 E452W): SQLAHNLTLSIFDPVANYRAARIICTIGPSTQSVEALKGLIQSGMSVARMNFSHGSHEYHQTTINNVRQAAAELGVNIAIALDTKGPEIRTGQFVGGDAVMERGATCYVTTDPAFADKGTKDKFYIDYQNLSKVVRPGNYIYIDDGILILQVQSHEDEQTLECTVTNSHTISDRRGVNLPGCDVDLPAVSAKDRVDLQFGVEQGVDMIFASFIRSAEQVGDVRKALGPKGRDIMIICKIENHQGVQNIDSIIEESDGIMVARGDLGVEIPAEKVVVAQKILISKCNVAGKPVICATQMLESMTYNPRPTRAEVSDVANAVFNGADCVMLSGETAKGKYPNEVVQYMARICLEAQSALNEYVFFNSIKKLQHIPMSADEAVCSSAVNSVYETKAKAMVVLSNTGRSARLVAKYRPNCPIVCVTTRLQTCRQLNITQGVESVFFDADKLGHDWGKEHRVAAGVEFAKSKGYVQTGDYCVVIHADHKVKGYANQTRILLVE

The first assay addresses Pyruvate kinase (Leishmania mexicana) (UniProt Q27686). Briefly: qHTS Validation Assay for Inhibitors of Leishmania Mexicana Pyruvate Kinase (AID 945). Further: potency means the concentration at half of the fitted maximal effect. As to conditions: purified L. mexicana pyruvate kinase, enzyme activity, E451W mutant enzyme; series mostly up to 57.5 µM. An outline of the steps:
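Purified LmPYK (E451W mutant, 0.2 nM) was incubated 1 h at room temperature with 0.5 mM PEP and 0.1 mM ADP in 50 mM imidazole pH 7.2, 50 mM KCl, 7 mM MgCl2; ATP formed was read by PKLight luminescence, normalized to DMSO wells.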
On the technique in general: qHTS replaces the single test concentration by a dilution series.
For `CN1C(C(=O)Nc2ccccn2)=C(O)c2ccccc2S1(=O)=O`, the Potency result is “inactive”.

In the case of `Cn1cnc2c1c(=O)[nH]c(=O)n2C`, the Potency result was “inactive”.

As to `NCCS(=O)(=O)O`, the Potency entry is “inactive”.

As for `Nc1ccn([C@H]2CC[C@@H](CO)O2)c(=O)n1`, the Potency entry was “inactive”.

As to `O=c1c(-c2ccc(O)cc2)coc2cc(O)cc(O)c12`, the Potency is 12.6 µM (active).

As to `Clc1ccc(C(c2ccccc2Cl)C(Cl)Cl)cc1` (stereo not drawn), the Potency result is “inactive”.

On to `CC(C)C(=O)Nc1ccc([N+](=O)[O-])c(C(F)(F)F)c1`, for which the Potency entry is “inactive”.

For the compound `COc1ccc2[nH]cc(CCNC(C)=O)c2c1`, the Potency result was “inactive”.

Take `O=C(c1ccc(F)cc1)C1CCN(CCn2c(=O)[nH]c3ccccc3c2=O)CC1`: the Potency entry was “inactive”.

In the case of `NCCCCCC(=O)O`, the Potency result was “inactive”.

For `Cc1cc(C(C)(C)C)cc(C)c1CC1=NCCN1`, the Potency result was “inactive”.

On to `Cc1ccccc1N1C(=O)c2cc(S(N)(=O)=O)c(Cl)cc2NC1C` (stereo not drawn), for which the Potency entry is “inactive”.

Take `Nc1c2c(nc3ccccc13)CCCC2`: the Potency result was “inactive”.

Turning to `CC(C)Cc1ccc(C(C)C(=O)O)cc1` (stereo not drawn), the Potency result is “inactive”.

In the case of `CN(C)c1nc(N(C)C)nc(N(C)C)n1`, the Potency entry is “inactive”.

On to `NCCc1cnc[nH]1`, for which the Potency result is “inactive”.

Turning to `CN1CCC(=C2c3ccccc3CC(=O)c3sccc32)CC1`, the Potency entry is “inactive”.

For the compound `NS(=O)(=O)c1cc2c(cc1Cl)NCNS2(=O)=O`, the Potency result is “inactive”.

For `Cc1cn([C@H]2C=C[C@@H](CO)O2)c(=O)[nH]c1=O`, the Potency entry was “inactive”.

With `O=c1c(O)c(-c2ccc(O)c(O)c2)oc2cc(O)cc(O)c12`, the Potency result was “inactive”.

As for `N[C@@H](Cc1c[nH]c2ccc(O)cc12)C(=O)O`, the Potency entry is “inactive”.

Turning to `CCc1cccc2c3c([nH]c12)C(CC)(CC(=O)O)OCC3` (stereo not drawn), the Potency entry is “inactive”.

System in a further assay: not listed separately
Description: MultiTox-Fluor Cytotoxicity Assay - LYMP1-001 - Dead Cells (AID 946).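 Further: cells exposed to compound for 16 h.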 As to conditions: LYMP1-001 lymphoblastoid cells, dead-cell protease fluorescence; series mostly up to 92.2 µM. An outline of the steps: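 In this qHTS, 15 uM tetraoctylammonium bromide defined 100% and DMSO defined basal activity. Lymphoblastoid cells (LYMP1-001, 2500 per well) received compound for 16 hr at 37 C before a fluorogenic dead-cell substrate readout at 485/520 nm.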
Consider `NCCS(=O)(=O)O`, for which the Potency result is “inactive”.

For `Nc1ccn([C@H]2CC[C@@H](CO)O2)c(=O)n1`, the Potency entry is “inactive”.

With `O=c1c(-c2ccc(O)cc2)coc2cc(O)cc(O)c12`, the Potency result is “inactive”.

Consider `Clc1ccc(C(c2ccccc2Cl)C(Cl)Cl)cc1` (stereo not drawn), for which the Potency entry was “inactive”.

As for `CC(C)C(=O)Nc1ccc([N+](=O)[O-])c(C(F)(F)F)c1`, the Potency result was “inactive”.

`COc1ccc2[nH]cc(CCNC(C)=O)c2c1`: the Potency entry is “inactive”.

With `Cn1c(=O)c2[nH]cnc2n(C)c1=O`, the Potency entry was “inactive”.

In the case of `Nc1c2c(nc3ccccc13)CCCC2`, the Potency result is “inactive”.

With `Cn1c(=O)c2c(ncn2C)n(C)c1=O`, the Potency entry is “inactive”.

Consider `NS(=O)(=O)c1cc2c(cc1Cl)NCNS2(=O)=O`, for which the Potency result is “inactive”.

Consider `Cc1cn([C@H]2C=C[C@@H](CO)O2)c(=O)[nH]c1=O`, for which the Potency result is “inactive”.

As to `N[C@@H](Cc1c[nH]c2ccc(O)cc12)C(=O)O`, the Potency entry was “inactive”.

On to `CCC1(c2ccccc2)C(=O)NCNC1=O`, for which the Potency result was “inactive”.

System in a further assay: not listed separately
Briefly: MultiTox-Fluor Cytotoxicity Assay - LYMP1-001 - Live Cells (AID 947). As to conditions: LYMP1-001 lymphoblastoid cells, live-cell protease fluorescence viability; series mostly up to 92.2 µM.
As to `NCCS(=O)(=O)O`, the call was inactive.

Consider `Nc1ccn([C@H]2CC[C@@H](CO)O2)c(=O)n1`, for which the call was inactive.

With `O=c1c(-c2ccc(O)cc2)coc2cc(O)cc(O)c12`, the outcome was inactive.

Consider `Clc1ccc(C(c2ccccc2Cl)C(Cl)Cl)cc1` (stereo not drawn), for which the call was inactive.

With `CC(C)C(=O)Nc1ccc([N+](=O)[O-])c(C(F)(F)F)c1`, the compound was called inactive.

Take `COc1ccc2[nH]cc(CCNC(C)=O)c2c1`: the compound was classed as inactive.

With `Cn1c(=O)c2[nH]cnc2n(C)c1=O`, the compound was called inactive.

In the case of `Nc1c2c(nc3ccccc13)CCCC2`, the outcome was inactive.

As to `Cn1c(=O)c2c(ncn2C)n(C)c1=O`, the result was inactive.

In the case of `NS(=O)(=O)c1cc2c(cc1Cl)NCNS2(=O)=O`, the compound was classed as inactive.

For the compound `Cc1cn([C@H]2C=C[C@@H](CO)O2)c(=O)[nH]c1=O`, the call was inactive.

As for `N[C@@H](Cc1c[nH]c2ccc(O)cc12)C(=O)O`, the compound was called inactive.

As to `CCC1(c2ccccc2)C(=O)NCNC1=O`, the compound was classed as inactive.
